Assay results reported in PubChem BioAssay AID1159580 (chemical genetic matrix, 2015).
The whole screen tested about 5,500 compounds, of which about 2,000 (36%) were called active. Roughly 18% stayed inconclusive and do not appear here. Rule as the data show it: active = normalized growth mostly below about 0.91 (no sharp cut-off); inconclusive = no clear call, values can overlap the other calls; inactive = mostly above about 0.92. This is one part of the list.

Assay: chemical genetic growth profiling, strain panel (AID 1159580);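 also: tested at 20 µM; growth read once vehicle control cultures reached saturation at 30 °C; 1 = growth at the plate median or of vehicle wells; lower values mean less growth of the strain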
Conditions: S. cerevisiae deletion strains, growth OD

Measured: normalized growth

Cc1cn([C@H]2C[C@@H](N=[N+]=[N-])[C@@H](CO)O2)c(=O)[nH]c1=O
inactive: locus YAL040C, strain CLN3, active compounds read low 1 | locus YER002W, strain NOP16, active compounds read low 0.99 | locus YMR307W, strain GAS1, active compounds read low 0.999 | locus YNL128W, strain TEP1, active compounds read low 1.01 | locus YNL175C, strain NOP13, active compounds read low 0.983 | locus YNL197C, strain WHI3, active compounds read low 1 | locus YNL224C, strain SQS1, active compounds read low 0.974 | locus YOR083W, strain WHI5 (second series), active compounds read low 1.02 | locus YPL241C, strain CIN2, active compounds read low 0.995
